Measurements: ChEMBL document CHEMBL4513216, “Probing the Open Global Health Chemical Diversity Library for Multistage-Active Starting Points for Next-Generation Antimalarials” (ACS Infect Dis, 2020)
Out of some 68,000 compounds screened, about 2,700 (4%) showed an effect of 50% or more. The full list was thinned out, with strong results kept by preference.

These compounds were tested on Plasmodium berghei (assay: Screen against P. berghei liver stage (PbLuc), transformed with Luciferase, at 2uM). Conditions: tested at 2 uM.
Format: functional, HepG2

SMILES | INHIBITION [%]
COCCN1CCN(Cc2cnc(C)nc2)CC1 | 17.8
COc1ncc(C(=O)NCc2ccccc2)cn1 | 60.36
Cc1cc(C)c(C(=O)N2CCCC(O)(CN3CCCC3)C2)cc1C (stereo unspecified) | 79.79
O=C(CCc1ccsc1)Nc1ccnn1C1CCS(=O)(=O)C1 (stereo unspecified) | -38.89
O=C([C@H]1C[C@H]2OCC[C@H]2N(Cc2ccccc2F)C1)N1CCCCO1 | 29.33
COc1ccc(F)cc1C(=O)C1CCCN(Cc2ccc(C)s2)C1 (stereo unspecified) | 49.02
CN(Cc1ccco1)[C@@H]1CN(Cc2ccoc2)C[C@@H]2CCCO[C@@H]21 | -11.13
COc1c(CNC(C)C(=O)NC2CCCC2)c(C)nn1C (stereo unspecified) | 60.34
CC(C)NC(=O)N1CCCCC1c1nnc2n1CCNC2 (stereo unspecified) | -15.93
Cc1ccn2ncc(C(=O)N3CCCC(n4ccnc4C)C3)c2n1 (stereo unspecified) | 56.02
CN(Cc1ccc(F)cc1)CC1(O)CCN(C(=O)c2ccn(C)n2)C1 (stereo unspecified) | -21.42
CCC(CC)c1cc(CNC(=O)N2CCOC(C)C2)on1 (stereo unspecified) | -40.76
COc1ccc2c(c1)C1(CCN(Cc3nccs3)CC1)N(C)CC2 | 13.75
NCCc1cccc(CN2CCN(c3ccccc3)C(=O)C2)c1 | 22.72
O=C(Cc1cccnc1)NCCSc1ccccc1F | -10.89
Cc1nn(CCO)c(C)c1CNCc1cccnc1N(C)C | 23.42
CN(Cc1cc(Br)cn1C)C(=O)c1cscn1 | 30.06
CN(CC(=O)N1CCOCC(CO)C1)Cc1ccccn1 (stereo unspecified) | 14.96
Cc1nc(CN2CCCC(NCCCOc3ccc(F)cc3)C2)no1 (stereo unspecified) | 4.18
O=S(=O)(NCC1(c2cccs2)CCOCC1)c1ccc2c(c1)OCCO2 | -12.08
O=C(COCC1CC1)N1CCCC(n2cncn2)C1 (stereo unspecified) | 62.46
O=C(c1ccc(-n2ccnc2)cc1)N1CCCC(n2ccnc2)C1 (stereo unspecified) | 28.87

SMILES | INHIBITION [%]
COCC1CN(C(=O)CC2Cc3ccccc3C2)Cc2c1cnn2C (stereo unspecified) | 56.25
c1csc(CN2Cc3[nH]nc(COCC4CC4)c3C2)c1 | 58.98
Fc1cccc2[nH]c(CN3CCc4cncnc4C3)nc12 | 7.24
CCc1nc(C)c(-c2nccn2CC2CCN(C3CCCC3)CC2)[nH]1 | 56.81
Cc1nc(C)n(CC2CCCN2CC(=O)Nc2ccncc2)n1 (stereo unspecified) | -40.36
CCOCC(O)CN1CCN(C(=O)c2ccncc2)CC1 (stereo unspecified) | 69.01
CC(C)N(C(=O)CCc1ccco1)C1CCOCC1 | 76.6
Cc1csc(N2CCN(C(=O)NCCNc3ncccn3)CC2)n1 | -10.6
CS(=O)(=O)N1CCCC12CCCN(S(=O)(=O)c1cccc(F)c1)C2 (stereo unspecified) | 32.41
c1ccc2nc(CN3CCCC3c3noc(C4CC4)n3)ccc2c1 (stereo unspecified) | 0.74
Cc1ncnc2c1CCN(CC(=O)N(C)C)CC2 | 18.15
Cc1noc(C)c1S(=O)(=O)NC(=O)COc1ccc2c(c1)CCC2 | 56.78
O=C(CS(=O)(=O)c1ccc(Cl)cc1)NC1CCCc2ccccc21 (stereo unspecified) | 44.37
Fc1ccccc1CN1CCCN(c2ccc3cc[nH]c3n2)CC1 | -1.87
CCOc1cccc(C(=O)N2CCN(c3nccc(OC)n3)CC2)c1 | 8.37
Cc1noc(C)c1-c1cc(CC2CCN(C(=O)c3cc[nH]n3)C2)ncn1 (stereo unspecified) | -15.34
CC(C)NC(=O)CNC(=O)N1CCc2c([nH]c3ccc(Cl)cc23)C1 | 43.4
O=C1CCN(C(=O)C2(c3ccc(F)cc3)CCCCC2)CCN1 | -41.64
O=C(NC1CCC1)[C@H]1C[C@H]2CN(S(=O)(=O)c3ccccc3)C[C@@H]1O2 | 24.34
COc1cccc(CCNCc2c(C)nn(C)c2N(C)C)c1 | 67.59
Cn1c(C2CCCN2C(=O)c2cn(CCN)nn2)nc2ccccc21 (stereo unspecified) | -6.44
Cc1nc(C)c(CN2CCOC(Cc3ccccc3Cl)C2)nc1C (stereo unspecified) | 63.37

SMILES | INHIBITION [%]
COc1ncccc1-c1nc(-c2ccccn2)nn1C1CCS(=O)(=O)C1 (stereo unspecified) | 19.12
Cn1cccc1C(=O)NC[C@H]1C[C@@H]2CN(C(=O)c3ccco3)C[C@@H]2O1 | 6.8
CC(=O)N1CCC2(CC1)CCN(S(=O)(=O)c1ccccc1)C2 | 27.65
Cc1cc(CN(C)C(=O)CN2CC3(CCNCC3)OC2=O)n(C)n1 | 24.12
CC(c1cccc(-c2ncc(C#N)c(N)n2)c1)N(C)C (stereo unspecified) | -38.96
c1cc(CNCc2ccc3c(c2)CCO3)cc(N2CCOCC2)n1 | 57.82
CN1CCC(N(C)CCC(=O)N2CCC(Cc3ccc(F)cc3)CC2)C1 (stereo unspecified) | 20.36
N#Cc1ccc(CN2CCN(Cc3ccncc3Cl)CC2=O)cc1 | 26.27
Cc1n[nH]c(C2CN(CC(=O)NCCc3ccccc3)CCO2)n1 (stereo unspecified) | 19.43
N#CCCN(Cc1ccco1)C(=O)c1ccc(OCC2CC2)cc1 | -5.51
CC(NC(=O)NCc1cccnc1N(C)C)c1cccs1 (stereo unspecified) | 51.31
CCS(=O)(=O)NCc1cccnc1N1CCCC(O)C1 (stereo unspecified) | -5.31
CN(C(=O)CCc1ccncc1)C1CCCN(CCc2ccccc2)C1 (stereo unspecified) | 42.17
CCOc1cccc2c1OCC(=O)N(c1ccc3c(c1)OCCO3)C2 | 67.29
CNS(=O)(=O)Cc1cccc(CNc2ccc(C#N)cn2)c1 | 19.12
CC(C)c1ccc(CN2CCN(C(=O)c3cc(C4CC4)[nH]n3)CC2)cc1 | 38.87
CCCn1nc2c(cc1=O)CN(Cc1cc(C)on1)CC2 | -1.79
COCc1nn(C(C)C)c2c1CCN(Cc1ccsc1)C2 | 23.43
CN(C)C(=O)N1C[C@H]2CN(Cc3cccc(F)c3)C(=O)[C@H]2C1 | 18.8
CC(C)(NCCCOc1ccc(C#N)cc1)c1nccs1 | 9.27
CC(=O)N(Cc1noc(C2CC2)n1)C1CCN(Cc2nccn2C)C1 (stereo unspecified) | -27.69
Cc1nc2c(c(NCCc3nccs3)n1)CCN(CC1CC1)CC2 | -28.09
